The panel holds about 79,000 compounds, 15% with a hit somewhere; the sample as a whole holds those more often. The source made the active and inactive calls. Rule as the data show it: active = growth inhibition above about 70%; inactive = the rest.
Assays:
[1] = NCI Yeast Anticancer Drug Screen. Data for the rad52 strain (AID 147);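 also: 0% = growth of vehicle-treated control cultures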; conditions: S. cerevisiae rad52 mutant growth inhibition, stronger effect = higher value
In short: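 Measured: yeast growth inhibition. System: strain with a defined DNA damage repair alteration. Reference: vehicle-treated control cultures.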

[2] = NCI Yeast Anticancer Drug Screen. Data for the wt1 strain (AID 149);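 also: 0% = growth of vehicle-treated wt1 cultures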; conditions: S. cerevisiae wt1 strain (SPY 50644) growth inhibition, stronger effect = higher value
In short: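 Readout: yeast growth inhibition, normalised to vehicle controls, in the wt1 strain exposed to test compounds.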

[3] = NCI Yeast Anticancer Drug Screen. Data for the rad50EPP+ strain (AID 151);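 also: 0% = growth of vehicle-treated control cultures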; conditions: S. cerevisiae rad50 mutant strain, stronger effect = higher value
In short: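 One strain with a rad50 alteration (rad50EPP+) was compound-treated, its growth then compared to that of vehicle controls.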

[4] = NCI Yeast Anticancer Drug Screen. Data for the mgt1 strain (AID 153); conditions: S. cerevisiae mgt1 mutant growth inhibition, stronger effect = higher value
In short: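 After exposure of the mgt1 yeast mutant to compound, growth was measured and reported as inhibition compared with vehicle controls.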

[5] = NCI Yeast Anticancer Drug Screen. Data for the rad50 strain (AID 155);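 also: 0% = growth of vehicle-only cultures of the same strain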; conditions: S. cerevisiae rad50 strain growth inhibition, stronger effect = higher value
In short: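 Compounds were tested on a yeast strain with an engineered DNA damage repair alteration; the reported value is growth inhibition normalised to vehicle treatment.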

[6] = NCI Yeast Anticancer Drug Screen. Data for the mec2-1 strain (AID 157); conditions: S. cerevisiae mec2-1 strain, stronger effect = higher value
In short: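 Test agents were screened against the mec2-1 yeast strain, with defined DNA repair or cell cycle alteration. Growth was scored as inhibition against vehicle-only controls.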

[7] = NCI Yeast Anticancer Drug Screen. Data for the rad14 strain (AID 159);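 also: 0% = growth of vehicle-treated control cultures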; conditions: S. cerevisiae rad14 strain growth inhibition, stronger effect = higher value
In short: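 Compound-treated yeast with a defined DNA-repair lesion; growth inhibition normalised to vehicle-treated cultures.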

[8] = NCI Yeast Anticancer Drug Screen. Data for the sgs1 mgt1 strain (AID 161);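 also: 0% = growth of cultures given vehicle only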; conditions: S. cerevisiae sgs1 mgt1 strain, stronger effect = higher value
In short: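 Genetically altered yeast, compound exposure, growth inhibition relative to vehicle.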

[9] = NCI Yeast Anticancer Drug Screen. Data for the CLN2oe strain (AID 163);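 also: 0% = growth of vehicle-only control cultures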; conditions: S. cerevisiae CLN2oe strain, stronger effect = higher value
In short: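 Here, growth inhibition in a cell-cycle-altered yeast strain after compound exposure was quantified against vehicle control growth.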

[10] = NCI Yeast Anticancer Drug Screen. Data for the cln2 rad14 strain (AID 165);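 also: 0% = growth equal to vehicle treated cultures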; conditions: S. cerevisiae cln2 rad14 strain, stronger effect = higher value
In short: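 Growth of compound-exposed yeast (cln2 rad14 genotype) measured and expressed as inhibition relative to vehicle.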

[11] = NCI Yeast Anticancer Drug Screen. Data for the bub3 strain (AID 167); conditions: S. cerevisiae bub3 mutant strain, stronger effect = higher value
In short: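 Growth of a checkpoint-deficient yeast mutant is measured after compound exposure. Values represent inhibition relative to vehicle.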

[12] = NCI Yeast Anticancer Drug Screen. Data for the wt2 strain (AID 169);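 also: 0% = growth of vehicle-treated yeast cultures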; conditions: S. cerevisiae wt2 strain growth inhibition, stronger effect = higher value
In short: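 Genetically defined yeast strains from a DNA-repair/cell-cycle panel were used. Compound-exposed yeast growth was measured, and the inhibition was calculated relative to vehicle treatment.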

[13] = NCI Yeast Anticancer Drug Screen. Data for the mlh1 strain (AID 171);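 also: 0% = growth of vehicle-treated control cultures of the same strain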; conditions: S. cerevisiae mlh1 strain growth inhibition, stronger effect = higher value
In short: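 Here the genetically defined yeast mutant is grown with each compound, and the extent to which its growth falls below that of vehicle-exposed cells is reported.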

[14] = NCI Yeast Anticancer Drug Screen. Data for the sgs1 strain (AID 173);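 also: 0% = growth of vehicle-only control cultures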; conditions: S. cerevisiae sgs1 mutant, stronger effect = higher value
In short: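 Relative growth inhibition, referenced to vehicle, was determined in a yeast strain with a defined alteration affecting DNA damage repair or cell cycle control after compound exposure.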

[15] = NCI Yeast Anticancer Drug Screen. Data for the mlh1 rad18 strain (AID 175); conditions: S. cerevisiae mlh1 rad18 strain growth inhibition, stronger effect = higher value
In short: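 In this whole-cell yeast screen, a strain with altered DNA damage repair is challenged with compound, and its growth is measured against matched vehicle-treated controls.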

[16] = NCI Yeast Anticancer Drug Screen. Data for the rad18 strain (AID 177); conditions: S. cerevisiae rad18 mutant growth inhibition, stronger effect = higher value
In short: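 Screen uses a yeast strain with a defined lesion in DNA damage repair; compound effect is read as loss of growth compared to untreated vehicle cultures.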

[17] = at 5.0 µM (retest, dose inferred, filed as 0.5)
[18] = at 50.0 µM (retest, dose inferred, filed as 5.0)

Measured: growth inhibition

COc1ccc(C2c3cc4c(cc3OC(C)(O)C2C)OCO4)c(OC)c1 (stereo not drawn)
active: [1]; at 100.0 µM 96% | [2]; at 100.0 µM 83% | [4]; at 100.0 µM 89% | [5]; at 50.0 µM 95.5% | [5]; at 100.0 µM 98% | [6]; at 50.0 µM 94% | [6]; at 100.0 µM 94% | [7]; at 100.0 µM 98% | [8]; [18] 70% | [8]; at 50.0 µM 84.5% | [9]; at 100.0 µM 82% | [10]; at 50.0 µM 89.3% | [11]; at 100.0 µM 95% | [12]; at 100.0 µM 97% | [13]; at 100.0 µM 96% | [14]; at 100.0 µM 98% | [15]; [18] 81% | [15]; at 50.0 µM 93.5% | [16]; at 100.0 µM 97%
inactive: [1]; at 1.2 µM -1% | [1]; at 3.7 µM 1% | [1]; at 11.0 µM 3% | [1]; at 33.0 µM 10% | [2]; at 1.2 µM -1% | [2]; at 3.7 µM 3% | [2]; at 11.0 µM -2% | [2]; at 33.0 µM -2% | [3]; at 1.2 µM 6% | [3]; at 3.7 µM 7% | [3]; at 11.0 µM 12% | [3]; at 33.0 µM 7% | [3]; at 100.0 µM 4% | [4]; at 1.2 µM -5% | [4]; at 3.7 µM -6% | [4]; at 11.0 µM -4% | [4]; at 33.0 µM -2% | [5]; at 1.2 µM 0% | [5]; at 3.7 µM 1% | [5]; [17] 2% | [5]; at 11.0 µM 0% | [5]; at 33.0 µM 9% | [5]; [18] 66% | [6]; at 1.2 µM 3% | [6]; at 3.7 µM 8% | [6]; [17] 4% | [6]; at 11.0 µM 9% | [6]; at 33.0 µM 15% | [6]; [18] 63% | [7]; at 1.2 µM -3% | [7]; at 3.7 µM -4% | [7]; at 11.0 µM -4% | [7]; at 33.0 µM 1% | [8]; [17] 4% | [9]; at 1.2 µM -6% | [9]; at 3.7 µM -12% | [9]; at 11.0 µM -2% | [9]; at 33.0 µM 4% | [10]; [17] 5% | [10]; [18] 51% | [11]; at 1.2 µM -4% | [11]; at 3.7 µM -1% | [11]; [17] -4% | [11]; at 11.0 µM 1% | [11]; at 33.0 µM 6% | [11]; [18] 67% | [11]; at 50.0 µM 43% | [12]; at 1.2 µM -2% | [12]; at 3.7 µM 0% | [12]; at 11.0 µM -2% | [12]; at 33.0 µM 1% | [13]; at 1.2 µM 3% | [13]; at 3.7 µM 2% | [13]; at 11.0 µM 3% | [13]; at 33.0 µM 6% | [14]; at 1.2 µM 2% | [14]; at 3.7 µM 2% | [14]; at 11.0 µM 4% | [14]; at 33.0 µM 18% | [15]; [17] -6% | [16]; at 1.2 µM 1% | [16]; at 3.7 µM -2% | [16]; at 11.0 µM 1% | [16]; at 33.0 µM 15%

Reference: PubChem BioAssay (NCI)
